Drawing on PubChem BioAssay (EPA / NIEHS), this text covers outcome for 40 compounds.

Results filed as inconclusive are left out. Calls of active or inactive are those of the source. Rule for the calls: active = hit-call score of the fitted dose curve at least 0.9, where 1 is the maximum; inconclusive = response in the unintended direction; inactive = score below 0.9.

Androgen receptor (Homo sapiens), sequence (P10275 whole entry, looked up): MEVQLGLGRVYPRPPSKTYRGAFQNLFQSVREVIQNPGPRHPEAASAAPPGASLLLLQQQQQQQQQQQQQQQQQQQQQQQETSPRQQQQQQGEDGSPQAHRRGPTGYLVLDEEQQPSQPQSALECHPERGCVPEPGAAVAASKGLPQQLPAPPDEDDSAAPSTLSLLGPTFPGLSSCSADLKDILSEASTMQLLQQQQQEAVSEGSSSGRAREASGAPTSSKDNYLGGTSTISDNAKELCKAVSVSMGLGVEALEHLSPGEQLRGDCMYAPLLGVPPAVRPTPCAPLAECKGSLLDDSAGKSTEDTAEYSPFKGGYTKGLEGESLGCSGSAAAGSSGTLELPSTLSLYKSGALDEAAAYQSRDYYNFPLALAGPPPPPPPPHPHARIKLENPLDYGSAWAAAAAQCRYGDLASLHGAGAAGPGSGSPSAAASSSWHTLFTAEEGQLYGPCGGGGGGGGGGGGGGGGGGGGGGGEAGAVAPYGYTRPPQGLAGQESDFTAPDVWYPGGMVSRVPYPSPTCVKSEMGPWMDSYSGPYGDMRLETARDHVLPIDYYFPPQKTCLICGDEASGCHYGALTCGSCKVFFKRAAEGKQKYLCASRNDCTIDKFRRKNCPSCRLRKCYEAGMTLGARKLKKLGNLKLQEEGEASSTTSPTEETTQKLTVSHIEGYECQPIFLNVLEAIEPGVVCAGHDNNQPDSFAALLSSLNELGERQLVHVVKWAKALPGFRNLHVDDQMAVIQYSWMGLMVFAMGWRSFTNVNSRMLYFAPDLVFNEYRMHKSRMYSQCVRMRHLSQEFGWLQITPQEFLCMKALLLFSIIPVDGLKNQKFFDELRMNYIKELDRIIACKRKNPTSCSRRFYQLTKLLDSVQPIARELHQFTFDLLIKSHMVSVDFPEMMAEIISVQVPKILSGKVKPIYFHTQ

The assay concerns the target Androgen receptor (Homo sapiens) (UniProt P10275). In words: ATG_AR_TRANS: Attagene TRANS-FACTORIAL HepG2 Assay for human Androgen Receptor (AR) (AID 2282973). The conditions noted are these: HepG2 Attagene TRANS-FACTORIAL AR reporter transcription. As to the method: ATG_TRANS is a cell-based, multiplexed-readout assay that uses HepG2, a human liver cell line, with measurements taken at 24 hours after chemical dosing in a 24-well plate.ATG_AR_TRANS is one of 30 assay component(s) measured or calculated from the ATG_TRANS assay. It is designed to make measurements of mRNA induction, a form of inducible reporter, as detected with fluorescence intensity signals by Reverse transcription polymerase chain reaction (RT-PCR) and Capillary electrophoresis technology.Data from the assay component ATG_AR_TRANS was analyzed into 1 assay endpoint. This assay endpoint, ATG_AR_TRANS, was analyzed in the positive analysis fitting direction relative to DMSO as the negative control and baseline of activity. Using a type of inducible reporter, measures of mRNA for gain-of-signal activity can be used to understand the reporter gene at the transcription factor-level as they relate to the gene AR. Furthermore, this assay endpoint can be referred to as a primary readout, because this assay has produced multiple assay endpoints where this one serves a reporter gene function. To generalize the intended target to other relatable targets, this assay endpoint is annotated to the nuclear receptor intended target family, where the subfamily is steroidal.
Human liver HepG2 cells are transiently transfected with multiple reporter transcription units (MRTUs) in 6-well plates using FuGene 6 reagent (Roche; 3 ml FuGene/1 mg DNA). The MRTU constructs are regulated by a cis-regulating element (promoter). […] A major difference between the CIS and TRANS system is that in CIS activities of endogenous TFs are measured, whereas the TRANS assay evaluates changes in activities of exogenous, chimeric NR-Gal4 proteins. […] At the end of 24 hour incubation, total RNA was isolated using TriZol reagent (Invitrogen). The isolated RNA is then reverse-transcribed using oligo(dT) primer and Mo-MLV reverse transcriptase (Invitrogen) with DNAse I (Ambion) treatment for 30 min. The one-tenth of the produced cDNA was amplified by PCR using Taq DNA polymerase (Invitrogen) and two reporter sequence-specific primers. The PCR products were fluorescently labeled by primer extension with 6-arboxyfluorescein (6-FAM) 5'-labeled reporter sequence-specific primer (2 min at 95 C, 20 s at 68 C and 10 min at 72 C) and these products were digested with 5U of HpaI (New England Biolabs) for 2h at 37 C. The fragments were purified using Qiaquick PCR columns (Qiagen), analyzed on an ABI 3130xL genetic analyzer (Applied Biosystems) with peak positions identified by using a set of X-rhodamine (ROX)-labeled MapMarker1000 molecular weight standards (BioVentures). The raw capillary electrophoresis data was processed using Attagraph software (Attagene).
Turning to `C=C(Cl)Cl`, the result was inactive.

Regarding `NC(=O)C(F)(F)C(F)(F)C(F)(F)C(F)(F)F`, the compound was called inactive.

As to `CCc1cccc(C)c1N(C(=O)C(=O)O)C(C)COC` (stereo not given), the call was inactive.

With `CCCOC(=O)c1ccc(C(=O)OCCC)nc1`, the compound was called inactive.

In the case of `OCC(F)(F)C(F)(F)C(F)(F)F`, the outcome was inactive.

As to `O=C1OC(=O)c2cc(Oc3ccc4c(c3)C(=O)OC4=O)ccc21`, the result was inactive.

With `CCOC(=O)[C@H](O)[C@@H](O)C(=O)OCC`, the compound was classed as inactive.

For the compound `CCCC(=O)OCC(COC(=O)CCC)OC(=O)CCC`, the compound was classed as inactive.

`O=[N+]([O-])c1cc(C(F)(F)F)ccc1Cl`: the compound was called inactive.

On to `Cc1ccc(C2OC[C@@H]3OC(c4ccc(C)cc4)O[C@H]([C@H](O)CO)[C@@H]3O2)cc1` (stereo not given in full), for which the call was inactive.

With `O=Cc1ccccc1C=O`, the result was inactive.

Take `FC(F)C(F)(F)COCC1CO1` (stereo not given): the outcome was inactive.

Regarding `COCC(C)OCC(C)O` (stereo not given), the call was inactive.

Turning to `C=CCCCCCCCCCCCC`, the compound was called inactive.

On to `OCCCCl`, for which the outcome was inactive.

For `OCc1c[nH]c2ccccc12`, the outcome was inactive.

`CCCCCCCCSCCO`: the compound was called inactive.

Turning to `CC1CCC(C(C)(C)O)CC1` (stereo not given), the result was inactive.

For the compound `C=C(C)C(=O)OCC(F)(F)C(F)(F)C(F)(F)C(F)F`, the compound was classed as inactive.

With `c1ccc2c(c1)c1cccc3ccc4cccc2c4c31`, the outcome was inactive.

As to `CCCCC(CC)COC(=O)/C=C\C(=O)OCC(CC)CCCC` (stereo not given), the outcome was inactive.

Regarding `O=C1OCc2ccccc21`, the result was inactive.

In the case of `O=C(O)C(F)(F)C(F)(F)C(F)(F)C(F)(F)C(F)(F)C(F)(F)C(F)(F)C(F)(F)C(F)(F)C(F)(F)C(F)(F)C(F)(F)C(F)(F)F`, the compound was called inactive.

For `COCCOCCC[Si](C)(O[Si](C)(C)C)O[Si](C)(C)C`, the compound was classed as inactive.

For `CCCCCc1ccc(O)cc1`, the compound was classed as inactive.

Consider `O=C(Nc1ccc(Cl)cc1)Nc1ccc(Cl)c(Cl)c1`, for which the result was inactive.

Take `Cc1nc(-c2ccc3c(c2)CCN(CCC2CCC(NC(=O)/C=C/c4ccc(F)cc4)CC2)CC3)no1` (stereo not given): the compound was classed as inactive.

On to `COC(=O)C(F)(F)C(F)(F)C(F)(F)C(F)(F)C(F)(F)F`, for which the result was inactive.

As for `Cc1cc(C)c(S(=O)(=O)O)cc1N=Nc1cc(S(=O)(=O)O)c2ccccc2c1O`, the compound was called inactive.

`Cc1cccc([N+](=O)[O-])c1C`: the call was inactive.

With `CC/C=C\C/C=C\C/C=C\CCCCCCCC(=O)OC`, the call was inactive.

For `O=C1C(Cl)=C(Cl)C(=O)C(Cl)=C1Cl`, the compound was called inactive.

As for `CCOc1ccc2c(c1)C(C)=CC(C)(C)N2`, the outcome was inactive.

Consider `Cc1cc(F)ccc1-c1cc(N2CC[C@@H](O)[C@H]2CO)ncc1N(C)C(=O)C(C)(C)c1cc(C(F)(F)F)cc(C(F)(F)F)c1`, for which the outcome was inactive.

For `OCc1ccccc1`, the compound was classed as inactive.

For the compound `CC(C)(C)C(O)C(Oc1ccc(-c2ccccc2)cc1)n1cncn1` (stereo not given), the outcome was inactive.

Consider `C=C1CC[C@H]2O[C@]2(C)CC[C@@H]2[C@@H]1CC2(C)C`, for which the result was inactive.

With `O=[N+]([O-])c1ccccc1C(F)(F)F`, the result was inactive.

For the compound `[Cl][Bi]([Cl])([c]1ccccc1)([c]1ccccc1)[c]1ccccc1`, the outcome was inactive.

On to `Oc1ccc2ccccc2c1`, for which the compound was called inactive.
